# Laboratory results from PubChem BioAssay AID1347422 (Sanford-Burnham Center for Chemical Genomics, 2020).
# The full ranking holds about 1,000 compounds; the median of “thermal shift dTm” is about 0.19, and the highest 2% start at about 1.7. The list comes from a sample in which the highest values are over-represented; it also holds similar structures and randomly drawn compounds. Active and inactive are the calls of the source.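 The calls were made as follows: active = mean rise in melting temperature of at least 1 degC over same-plate control wells; inactive = below that, where a call was filed.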
# Target: Sulfhydryl oxidase 1 (Homo sapiens) (UniProt O00391)
# Sequence (O00391 whole entry, looked up): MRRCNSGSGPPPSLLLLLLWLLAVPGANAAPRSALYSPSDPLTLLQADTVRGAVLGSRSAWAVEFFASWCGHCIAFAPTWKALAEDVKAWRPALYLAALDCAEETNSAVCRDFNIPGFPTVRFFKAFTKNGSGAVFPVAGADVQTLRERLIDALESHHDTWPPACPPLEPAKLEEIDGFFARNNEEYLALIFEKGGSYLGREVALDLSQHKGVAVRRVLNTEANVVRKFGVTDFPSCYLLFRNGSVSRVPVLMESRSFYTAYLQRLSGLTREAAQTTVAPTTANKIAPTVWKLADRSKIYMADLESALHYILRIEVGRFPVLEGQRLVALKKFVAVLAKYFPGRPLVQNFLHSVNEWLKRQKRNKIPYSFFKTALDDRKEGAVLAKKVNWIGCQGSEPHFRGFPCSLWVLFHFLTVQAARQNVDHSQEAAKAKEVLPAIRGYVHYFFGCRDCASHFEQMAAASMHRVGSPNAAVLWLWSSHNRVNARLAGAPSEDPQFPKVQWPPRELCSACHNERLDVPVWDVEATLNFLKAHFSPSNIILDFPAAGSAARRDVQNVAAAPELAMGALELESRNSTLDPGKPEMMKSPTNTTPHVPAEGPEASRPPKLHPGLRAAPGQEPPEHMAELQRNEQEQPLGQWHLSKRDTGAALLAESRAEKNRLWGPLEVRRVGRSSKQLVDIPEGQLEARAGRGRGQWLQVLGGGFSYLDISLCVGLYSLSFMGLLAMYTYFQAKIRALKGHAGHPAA
# Assay: ligand-induced melting shift of human QSOX1 – biophysical, protein thermal shift, single concentration, QSOX1 inhibitor project, confirmation (AID 1347422);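 also: dTm is compound Tm minus mean Tm of DMSO-only wells on that plate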
# Settings: recombinant hQSOX1 thermal shift, Sypro Orange, at 25 µM, stronger effect = higher value
row,SMILES,thermal shift dTm
1,Cc1ccc(/C=C/C(=O)NCC(C)NC(=O)/C=C/c2ccc(C)cc2)cc1 (stereo not drawn),0.45 °C
2,NC(=O)c1ccc(NC(=O)C2CC2(c2ccccc2)c2ccccc2)cc1 (stereo not drawn),0.19 °C
3,Cc1cnc(CNCc2ccccc2OCC(O)CN(C)C2CCCCC2)cn1 (stereo not drawn),0.14 °C
4,CCC(c1ccccc1)c1nnc(NC(=O)Nc2ccccc2F)s1 (stereo not drawn),0.2 °C
5,O=C(Nc1cccc(Cl)c1)N1CCC(C(O)(c2ccccc2)c2ccccc2)CC1,0.21 °C
6,C=CCc1c(C)nc2c(-c3ccccc3)cnn2c1NCc1cccnc1,-0.08 °C (inactive)
7,Cc1nnc(NC(=O)c2ccc(NC(=O)c3ccco3)cc2)s1,0.7 °C
8,Cc1ccc(S(=O)(=O)Nc2ccc(C(=O)Nc3ccc4c(c3)OCO4)cc2)cc1,1.03 °C (active)
9,Cc1noc(NS(=O)(=O)c2ccc(NC(=O)Nc3ccc(Cl)cc3)cc2)c1C,0.7 °C
10,CC(=O)Oc1ccc2cc(-c3ccc(Cl)cc3)c(=O)oc2c1,0.11 °C
11,CCN(C(=O)Nc1ccc(Cl)cc1)c1nnc(-c2ccccc2)s1,0.16 °C
12,Cc1ccc(-c2n[nH]c(-c3ccncc3)n2)cc1,0 °C
13,O=C(/C=C/c1ccc(Cl)cc1)Nc1cccnc1,2.02 °C (active)
14,CCc1cc(-c2n[nH]c(C)c2Oc2ccc(F)cc2)c(O)cc1OC,0.02 °C
15,CCc1ccc(NC(=O)Nc2cc(F)ccc2F)cc1,-15.7 °C (inactive)
16,O=S(=O)(NCCC1=CCCCC1)c1ccc(Cl)s1,0.17 °C
17,O=C(Nc1ccc(Cl)cc1)Nc1ccc(S(=O)(=O)Nc2ncccn2)cc1,1.03 °C (active)
18,COc1ccc(-c2csc(NC(=O)c3ccc(Cl)s3)n2)cc1,0.05 °C
19,CC(=O)Oc1ccc(-c2csc(Nc3ccccc3F)n2)cc1,0.35 °C
20,COc1ccc(NC(=O)c2ccc(Cl)s2)cc1OC,0.19 °C
21,Cc1nc(N)sc1-c1nnc(Nc2ccccc2)s1,2.14 °C (active)
22,COc1ccc(C(=O)Oc2ccccc2Cl)cc1Br,0.06 °C
23,Cc1cc(OCCn2cc(C(=S)N3CCOCC3)c3ccccc32)ccc1Cl,0.02 °C

row,SMILES,thermal shift dTm
1,COc1ccc2[nH]cc(CCNC(=O)c3ccc(NC(C)=O)cc3)c2c1,1 °C (active)
2,COc1ccc(S(=O)(=O)NC(C)C2C3CC4CC(C3)CC2C4)cc1 (stereo not drawn),-0.18 °C (inactive)
3,O=C(Nc1ccc2ncccc2c1)c1cccc([N+](=O)[O-])c1,0.53 °C
4,CCCc1cc(=O)[nH]c(N2CCN(Cc3ccc4c(c3)OCO4)CC2)n1,0.02 °C
5,CC(NS(=O)(=O)c1ccc(Cl)cc1)C1C2CC3CC(C2)CC1C3 (stereo not drawn),0.05 °C
6,CCCc1cc(C(=O)Nc2ccc3[nH]ncc3c2)cs1,2.61 °C (active)
7,Cc1ccc(S(=O)(=O)Nc2cccc(NC(=O)c3cccs3)c2)cc1,0.48 °C
8,Cc1ccc(NC(=O)Nc2ccc(C)c(F)c2)c(C)c1,0.56 °C
9,COc1ccc(-c2c(-c3ccc(OC)c(C)c3O)n[nH]c2C(F)(F)F)cc1,0.76 °C
10,COc1ccc(-c2noc(-c3cccc(NC(C)=O)c3)n2)cc1,0.24 °C
11,COc1cc(/C=N/O)cc(Br)c1OCc1ccccc1F,0.16 °C
12,O=C(NCCc1ccccc1)c1ccc(NC(=O)C2CC2)cc1,0.04 °C
13,Cc1ccc(NC(=O)Nc2ccc3snnc3c2)cc1,-0.45 °C (inactive)
14,CC(NC(=O)c1ccc(-c2cc(Cl)ccc2Cl)o1)c1ccccc1 (stereo not drawn),0.07 °C
15,CCOc1ccc(NC(=O)Nc2cnccn2)cc1,0.09 °C
16,CCc1c(C(=O)Nc2ccc3[nH]ncc3c2)csc1C,0.29 °C
17,CC1Oc2ccc(-c3csc(NC(=O)COc4ccc(Cl)cc4)n3)cc2NC1=O (stereo not drawn),-0.1 °C (inactive)
18,Cc1cccc(Nc2nc3ccc(C)cc3n3cnnc23)c1,0.19 °C
19,Cc1nc(NC(=O)c2ccc(Br)s2)sc1C,0.27 °C
20,CCOc1ccc(NC(=O)Nc2cc(C)ccc2OC)cc1,0.34 °C
21,Cc1ccc2ccc(C(Nc3ccccn3)c3ccc(Cl)cc3)c(O)c2n1 (stereo not drawn),0.57 °C
22,COc1ccc(NC(=O)CSCc2ccccc2C)cc1Cl,0.02 °C
23,CCc1nc2sc(C(=O)c3ccccc3)c(N)c2c2c1CCCC2,0.11 °C

row,SMILES,thermal shift dTm
1,Cc1nc(-c2cccc(NC(=O)c3cccc(F)c3)c2)cs1,3.41 °C (active)
2,COc1ccc(C(=O)Nc2ccc(Cl)c(C)n2)cc1Cl,1.85 °C (active)
3,COc1ccc(NC(=O)Nc2ccc(C)cc2)c(OC)c1,0.2 °C
4,Cc1ccc(Nc2nc(C3CC(CC(C)C)C(=O)O3)cs2)cc1 (stereo not drawn),-0.09 °C (inactive)
5,CCOc1ccc(NC(=O)Nc2cc(F)ccc2C)cc1,2.14 °C (active)
6,Cc1ccccc1NC(=S)NCCC(c1ccccc1)c1ccccc1,0.02 °C
7,CCNS(=O)(=O)c1ccc(NC(=O)Nc2cc(C)ccc2OC)cc1,1.17 °C (active)
8,FC(F)(F)c1ccccc1NC(=S)Nc1ccc(OCc2ccccc2)cc1,0.68 °C
9,O=C(CCCc1c[nH]c2ccccc12)NCCOc1ccc(Cl)cc1,-0.03 °C (inactive)
10,COc1ccc(CCC(=O)Nc2nc3ccc(S(C)(=O)=O)cc3s2)cc1,0.35 °C
11,COc1ccc(C(=O)/C=C/c2cccc(OC)c2)cc1,2.07 °C (active)
12,Cc1ccc(-c2cn(S(=O)(=O)c3cccc4nsnc34)nc2N)cc1,0.1 °C
13,COc1ccc2nc(NC(=O)c3ccc(C)o3)sc2c1,0.04 °C
14,COc1ccc(-c2nc(-c3cccs3)c(-c3cccs3)[nH]2)cc1,0.25 °C
15,COc1ccc2c(c1OC)C(=O)N(c1ccc(Cl)cc1)C2,0.81 °C
16,Cc1nonc1CC(=O)N1CCc2ccc(NC(=O)Cc3ccccc3F)cc2C1,0.29 °C
17,O=C(Nc1cccc(OCC2CCCO2)c1)c1cccs1 (stereo not drawn),0.09 °C
18,Cc1ccc(Nc2nc(C3(C)CC4(CC(C)OC4=O)C(=O)O3)cs2)cc1 (stereo not drawn),0.11 °C
19,Cc1ccccc1OCc1nc(-c2cccc(NC(=O)c3ccco3)c2)no1,0.57 °C
20,COc1ccc(/C=C/C(=O)Nc2cccc(C(C)=O)c2)cc1,1.18 °C (active)
21,CCOc1ccc(Nc2nnc(C)s2)cc1,0.28 °C
22,COc1ccc(NC(=O)Nc2ccc(C(C)=O)cc2)c(C)c1,2.14 °C (active)
